40 compounds from ChEMBL document CHEMBL3988442, “University of Dundee, Small-Polar-MMV Screening Library” (2021) can be followed below.

In the test the target is AMP-activated protein kinase, AMPK (Homo sapiens) (UniProt P54646+O43741+P54619+Q9UGJ0+Q9Y478+Q13131+Q9UGI9). Nature of the test: AMP-dependent Kinase enzyme assay. An in vitro enzyme assay that detects ADP turnover that is directly proportional to AMPK activity. This uses naive AMPK that is activated during the assay with MK-8722. Format: functional. Further details: scale not given: direction of the effect not stated beside the values. The note with it: 30 µM.
Take `CC(OCC1CC1)C(=O)Nc1cccc(C(=O)Nc2ccncc2)c1` (stereo not given): the Percent Effect was 17.8%. Take `CCC1COCCN1C(=O)NCc1nccn1CCc1ccccc1` (stereo not given): the Percent Effect is -3.33%. Turning to `CC(C(=O)Nc1cccc(F)c1)N(C)CCN1CCOCC1` (stereo not given), the Percent Effect was determined as 0.543%.

For `CNC(=O)c1cccnc1NCc1ccc(Cn2cccn2)cc1`, the Percent Effect is -3.46%. On to `COCC(NC(=O)c1cc(NC(C)=O)ccc1Cl)c1ccccn1` (stereo not given), for which the Percent Effect worked out at 1.62%.

Take `CNC(=O)c1cn2cc(-c3ccc(F)cc3)n(CC=C(C)C)c(=O)c2n1`: the Percent Effect was 3.81%.

Regarding `COCC1CCCN(c2cncc(OCc3ccccc3)n2)C1` (stereo not given), the Percent Effect stood at 1.9%.

For `Cc1cnn(C2CN(c3ccccc3S(=O)(=O)C(F)(F)F)C2)c1`, the Percent Effect is 9.6%. As for `CC(C(=O)N1CCCC1)N1CCN(c2ncc(Cl)cn2)CC1` (stereo not given), the Percent Effect was -1.02%. On to `CN(C)C(C(=O)N1CCN(CCn2cccc2)CC1)c1ccc(F)cc1` (stereo not given), for which the Percent Effect was -8.31%. For the compound `Cc1cnc(CN(C)Cc2cccc(OC(F)(F)F)c2)cn1`, the Percent Effect was -3.05%. On to `O=C(CNC(=O)c1ccccc1I)NCc1ccccc1F`, for which the Percent Effect was 4.78%. For `CCOc1ccc2cc(C(=O)NCCNc3ccc(C)nn3)[nH]c2c1`, the Percent Effect came out at 6.22%. For the compound `CC(CN1CCOCC1)NC(=O)N1CCN(S(C)(=O)=O)CC1` (stereo not given), the Percent Effect came out at 8.74%. As to `Cc1nc2c(c(NCCNC(=O)C(C)C)n1)Cc1ccccc1OC2`, the Percent Effect amounted to 3.56%.

With `CC(C)(C)NC(=O)CN1CCCNCC1`, the Percent Effect is -0.0888%. Consider `c1cc(NCc2ccsc2)cc(-c2nnc[nH]2)c1`, for which the Percent Effect amounted to 14.3%. Turning to `CCc1ccc(CN2CCOC(Cc3cccc(F)c3)C2)nc1` (stereo not given), the Percent Effect amounted to 5.27%. With `CC1CN(C)CCN1C(=O)c1cccn1Cc1ccncc1` (stereo not given), the Percent Effect was 1.97%. Take `CCc1cc(NCCCc2nc(C)no2)nc(-c2ccncc2)n1`: the Percent Effect was -1.39%. Take `Cc1ncc(CNC(=O)NCC(C)Oc2ccccc2F)s1` (stereo not given): the Percent Effect worked out at 6.1%. For `CN1CCC(Nc2ccc(F)cc2OCC(F)(F)F)C1=O` (stereo not given), the Percent Effect is -16.7%. The result for `CN(C(=O)C1CCN(Cc2cnc3ccccn23)CC1)c1ccccc1` reads -0.957%; that for `O=C(NC1CC1)c1nc(Cn2c(C(F)F)nc3ccccc32)no1`, 10.9%. Turning to `NC(=O)CN(Cc1ncc(-c2ccccc2)o1)C1CCCC1`, the Percent Effect is -1.01%. With `NC(=O)NC1(C(=O)N2CCc3c(Cl)cccc3C2)CCCCC1`, the Percent Effect is -3.74%. With `COCc1ccccc1NC(=O)CCNC(=O)c1ccoc1`, the Percent Effect is -3.07%. Take `Cc1nc(C)n(CC2CCCN2c2ncnc3sc(C)c(C)c23)n1` (stereo not given): the Percent Effect is -3.96%. On to `CCn1cnnc1CCNC(=O)CCNC(=O)c1ccccc1F`, for which the Percent Effect was -0.474%. Regarding `Cc1cc(=O)n2nc(Oc3cccc(C(N)=O)c3)sc2n1`, the Percent Effect is -11.1%.

On to `CC1CC(NS(=O)(=O)c2ccc(C(F)(F)F)nc2)C1` (stereo not given), for which the Percent Effect was 19.9%. Take `CS(=O)(=O)N1CCCC(c2cccc(-c3ccccc3F)n2)C1` (stereo not given): the Percent Effect stood at 12.2%. In the case of `Cc1ccc2ncccc2c1CN1CC[C@H](N(C)C)[C@H](CCC(=O)O)C1`, the Percent Effect is -2.6%. For `COc1ccc(CCN(C)C(=O)CN2C(=O)OC[C@@H]2C(C)C)cc1OC`, the Percent Effect was determined as 4.03%. `Cc1cc(C[S+]([O-])Cc2ccccc2F)no1` (stereo not given): the Percent Effect stood at 13.9%.

Consider `O=S(=O)(NCCCn1cncn1)c1ccc2c(c1)CCO2`, for which the Percent Effect is 4.51%.

As for `CCC(=O)NCCc1cc2nc(-c3ccncc3)ccn2n1`, the Percent Effect is 18.1%. Regarding `COc1cccc(CC2CCCN2Cc2nccn2C)c1` (stereo not given), the Percent Effect is -2.19%.

As for `CN(Cc1nc(CS(C)(=O)=O)no1)c1ccccc1`, the Percent Effect was 0.0849%. As for `CCC1CCCCN1C(=O)Cn1cnc(C#N)n1` (stereo not given), the Percent Effect is -0.907%.
